# D3 antag: antagonists of human D3 dopamine receptor | D3R cells, DiscoveRx beta-arrestin luminescence, antagonist mode; stronger effect = lower value | max response, negative = inhibition, % | hit rate 2.5% among 360,000 | AID 652054; in the data active = max response below about -50%; inconclusive = no clear call, values can overlap the other calls; note: % is set by controls: 0 for no effect and ±100 for the full control effect
#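 Cells expressing the human receptor were seeded at 1500 cells/well, incubated overnight at 37 degrees C in 5% CO2, then exposed to library compounds with dopamine controls for 90 minutes at 37 degrees C before luminescent detection.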
# Chronic BCR inh: chronic active BCR signaling inhibition; hit rate 0.05% among 340,000; ABC-DLBCL IkBa-CBG/CBR reporter, luminescence ratio, 4 h; Potency, µM (doses to about 46.1 µM), without a hit: top-dose activity change, negative = inhibition, usual class: inhibitors; active = well fitted inhibition curve with a large enough effect in the signal ratio, with a control signal flat, not every such curve was filed as active; inconclusive = small, poorly fitted or top-dose-only effect, or effect the other way, or a change in a side signal; the % refers to the signal ratio;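 note: potency is the fitted concentration of half-maximal effect; plate controls were basal doxycycline-induced cells for no effect and cells given 10 µM MG132 for full effect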
#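 TMD8 ABC-DLBCL cells carrying doxycycline-inducible green luciferase fused to IkappaBalpha plus unfused red luciferase were exposed to compounds (up to 46 uM) for 4 hrs at 37C. Activity came from the overlap-corrected green/red luminescence ratio.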
# D1 PAM: potentiators of human D1 dopamine receptor. hit rate 0.036% among 360,000. HEK293 TREx D1 cells, calcium flux, dopamine EC20 potentiation. potentiation, % at 10 µM. P21728. AID 504651; in the data active = potentiation above about 30%; note: 0% is about no effect
# Target sequence (P21728 whole entry, looked up): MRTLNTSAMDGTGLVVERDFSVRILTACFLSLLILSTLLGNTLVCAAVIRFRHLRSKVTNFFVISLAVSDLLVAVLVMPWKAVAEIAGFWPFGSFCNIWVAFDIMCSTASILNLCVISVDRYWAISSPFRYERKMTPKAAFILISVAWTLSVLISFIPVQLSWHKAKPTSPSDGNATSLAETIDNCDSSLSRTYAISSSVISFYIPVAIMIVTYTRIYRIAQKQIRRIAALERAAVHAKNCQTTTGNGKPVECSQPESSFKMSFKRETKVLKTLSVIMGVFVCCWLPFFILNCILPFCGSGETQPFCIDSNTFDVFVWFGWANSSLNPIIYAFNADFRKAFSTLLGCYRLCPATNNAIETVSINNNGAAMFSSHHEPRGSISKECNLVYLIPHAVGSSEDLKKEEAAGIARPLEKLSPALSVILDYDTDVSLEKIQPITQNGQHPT
# D1 antagonist: human D1 dopamine receptor antagonism | HEK293 TREx D1 cells, calcium flux, dopamine EC80; stronger effect = lower value | P21728 | hit rate 3.2% among 360,000 | activity change, negative = inhibition, % at 10 µM; in the data active = activity change below about -30%; note: % is set by controls: 0 for no effect and ±100 for the full control effect
#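 Allosteric or orthosteric antagonism assessed as attenuation of the calcium response to EC80 dopamine, added 180 s after compound, in induced HEK293 Trex D1 cells loaded with no-wash calcium dye.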
# D3 ag: activates the human D3 dopamine receptor; P35462; D3R DiscoveRx beta-arrestin cells, luminescence, 90 min; max activation, %; hit rate 0.58% among 410,000; AID 652048; in the data active = max activation above about 30%; note: 0% is about no effect
#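 Cells at 1500/well, incubated overnight, then treated with pinned compounds (dopamine as control) for 90 min at 37 degrees C. DiscoveRx reagent added for 30 - 60 minutes at room temperature; luminescence read.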
# D1 agonist: activates the human D1 dopamine receptor. P21728. hit rate 1% among 360,000. HEK293 T-REx D1 cells, calcium flux, agonist mode. activation, % at 2 µM; in the data active = activation above about 30%; note: 0% is about no effect
#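 Agonism was scored from calcium flux recorded over 180 s (1 read/s) after pintool compound addition, following a 10-cycle baseline. Cells were inducible force-coupled HEK293 TREx D1, plated overnight at 30 C and loaded with no-wash calcium dye.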
# The depositor's hits bear a star; ? = inconclusive; nt = no result shown; ! = not confirmed by another sample. Rows were chosen to be rich in hits. Some 6% of all compounds tested hit in one or more screens of this group.
SMILES,D3 antag,Chronic BCR inh,D1 PAM,D1 antagonist,D3 ag,D1 agonist
COc1cc2c(cc1NC(=O)CN(C)Cc1ccc(OC)c(OC)c1)oc1ccccc12,43,?,-9,-2,38*,5
O=C(C1CCCO1)N1N=C(c2ccc(Br)cc2)CC1c1ccco1 (stereo not given),3,-12%,-4,-71*,2,2
COCCOc1cc(Nc2nnc(C(F)(F)F)s2)c(Cl)cc1Cl,-64*,4%,-3,-1,1,27
O=C(COC(=O)c1cccs1)Nc1ccccc1C(F)(F)F,4,?,-4,-32*,0,32*
CCC(C)N(CCNC(=O)c1ccc2c(c1)NC(=O)c1ccccc1S2)C1CCCCC1 (stereo not given),-12,-11%,-2,1,-25,30*
CCCNC(=O)c1cc(C2CCCCN2C(=O)c2ccccc2)on1 (stereo not given),-14,nt,nt,nt,-4,nt
COc1ccc(/C=C/C(=O)OCC(=O)N2c3ccccc3CC2C)cc1 (stereo not given),3,nt,nt,nt,1,nt
CCc1c(C)c2ccc(OCC(=O)OC(C)C)c(C)c2oc1=O,56,5%,3,-25,41*,11
N#Cc1c(-c2ccccc2)cc(-c2cccs2)nc1SCC(=O)O,-55*,?,-4,-12,-16,4
COc1ccc(CCC(=O)Nc2cccc(Cl)c2)cc1,-5,1%,-8,-45*,6,11
COc1ccc(-c2noc(CN(C(=O)c3cc(OC)c(OC)cc3OC)C(C)C)n2)cc1,nt,nt,-3,-4,-14,1
Cc1ccc(-c2noc(CCC(=O)NCCCN3CCN(c4ccc(F)cc4)CC3)n2)cc1,0,-2%,-14,-83*,-21,25
CN1CCc2c(sc3nc(SCC(N)=O)n(-c4ccc(Cl)cc4)c(=O)c23)C1,-4,-7%,6,-11,1,4
Cc1cc(OCC(=O)Nc2cccc(S(=O)(=O)NC3=NCCCCC3)c2)ccc1Cl,23,?,-2,-31*,-4,5
COc1ccc(OC)c(S(=O)(=O)N(C)CC(=O)Nc2ccccc2OC)c1,1,nt,-9,-82*,-1,2
COc1cc(O)ccc1-c1nc2ccc(Br)cn2c1Nc1ccccc1C,nt,nt,0,6,10,-1
Cc1c(C(=O)Nc2c(F)cccc2F)sc2ncn(Cc3ccccc3F)c(=O)c12,nt,?,-5,-1,8,5
CCOC(=O)c1ccc(NC(=O)c2nc[nH]c2C(=O)NC)cc1,24,?,3,-8,49*,1
CCC(C(=O)Nc1cc(OC)c(NC(=O)c2ccccc2)cc1OC)c1ccccc1 (stereo not given),6,8%,-1,-6,-3,7
COCCNC(=O)c1cnn2c(C(F)F)cc(-c3ccccc3)nc12,1,1%,0,3,1,0
C1CCC(OCCN2CCN(CCOC3CCCCC3)CC2)CC1,-63*,-1%,-4,-8,-27,2
CCCc1ccc(Oc2c(-c3ccc(O)c(C)c3O)n[nH]c2C)cc1,-81*,-11%,-4,8,0,35*
CC(C)(C)c1ccc(NC(=O)c2ccsc2)cc1,-5,?,-4,-31*,-2,-1
Cc1ccc(NC(=O)NC2CCCCCCC2)cc1,-7,7%,-11,-32*,-8,1
CCC(=O)Nc1ccc2c(c1)OC[C@@H](C)NC[C@@H](C)[C@@H](OC)CN(C)C2=O,23,nt,nt,nt,2,nt
SMILES,D3 antag,Chronic BCR inh,D1 PAM,D1 antagonist,D3 ag,D1 agonist
Cc1[nH]c2ccccc2c1SCC(=O)N1CCC(C)CC1,16,0%,-3,-49*,3,0
Clc1ccc(-n2ncc3c(NCc4ccco4)ncnc32)cc1,-1,?,-3,-44*,-4,1
COc1ccc(NC(=O)C(=O)NNC(=O)c2cccs2)c(OC)c1,-73*,0%,-5,-9,-5,1
COc1ccc(-c2nc3cc(C(C)C)ccc3o2)cc1NC(=O)c1ccc(C)c(Cl)c1,nt,nt,6,-10,18,5
O=[N+]([O-])c1ccc2oc(/C=C/c3ccc(O)cc3)nc2c1,-2,nt,nt,nt,5,nt
Cc1c(C(=O)OCC(=O)N2CC(C)CC(C)C2)oc2ccccc12 (stereo not given),5,3%,2,12,1,9
Cc1ccc(Nc2c(-c3ccc(N(C)C)cc3)nc3ccccn23)cc1,nt,nt,-5,-30*,-15,2
Cc1ccc(-n2cc(CN3CCN(c4ccccn4)CC3)c(-c3ccc(F)cc3)n2)cc1,-62*,2%,0,3,-21,3
COc1ccccc1CNC(=O)c1ccc(CS(=O)(=O)c2ccccc2OC)o1,-24,-6%,-7,-89*,-3,3
O=C(NC(=S)NCc1nc2ccccc2[nH]1)c1ccc(F)cc1,17,?,-6,-68*,-8,-1
COc1ccc(CNC(=O)Cc2c(C)c3c(cc(C)c4c(C)c(C)oc43)oc2=O)cc1OC,nt,nt,0,7,-9,0
CCc1ccccc1NC(=S)NC1CC2CCC(C1)N2Cc1ccco1 (stereo not given),-53*,-4%,4,1,-27,5
CC(C)(C)S(=O)N1Cc2cc(CO)ccc2[C@@H]1CCO (stereo not given in full),14,nt,nt,nt,20,nt
Cc1ccc(C)n1CCN1CCN(C(=O)c2ccc(Cl)cc2)CC1,-78*,6%,-4,-16,-13,0
COc1ccc(Cn2c(=O)c3oc4ccccc4c3n(Cc3ccc(Cl)cc3)c2=O)cc1,nt,nt,0,-10,-1,0
Cc1cc(C)n(-c2ccc(Cl)c(C(=O)Nc3ccc(OC(F)(F)F)cc3)n2)n1,-19,1%,-1,-36*,-20,1
Cn1c(CN2CCCCC2)nc2cc(NC(=O)c3ccccc3)ccc21,14,?,-3,3,12,0
CC1=C(C(=O)Nc2ccccc2)C(c2ccc(C)o2)n2ncnc2N1 (stereo not given),-1,0%,-12,-60*,-6,2
O=C(CSc1ncc(S(=O)(=O)c2ccc(Cl)cc2)c(=O)[nH]1)Nc1cccc(C(F)(F)F)c1,nt,nt,4,-32*,-1,0
O=C(COc1ccccc1)N(Cc1nnc(-c2ccccc2Cl)o1)C1CC1,-24,-26%,1,-10,-18,1
Cn1cc(C(=O)N/N=C/c2ccc(Br)c([N+](=O)[O-])c2)c2ccccc21,-67*,9%,-4,-2,-21,0
